Reference: PubChem BioAssay AID652062 (Broad Institute, 2013)
Screen size: about 1,400 compounds; about 1,100 (79%) were called active.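 The calls were made as follows: active = fitted half-maximal concentration of a falling signal no higher than twice the top valid dose in every test run; inconclusive = runs disagree, or flat partial inhibition, or poor fit; inactive = every run inactive: flat, wrong direction, or potency beyond limit.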 So high a share suggests a set chosen from earlier hits. The list is a sample of the results. Potency and affinity values are given separately.

Assay: inhibitors of clade B AD8 Env fusion, dose response, cell-based, cherry-pick (AID 652062)
Settings: HeLa-AD8 Env / CEM-CCR5 cell fusion, luciferase; at 35 µM (top of the series) unless noted

SMILES | activity change, negative = inhibition
Cc1onc(-c2ccccc2)c1C(=O)OCCOc1cccc(Cl)c1 | -18.8%
CC1(C)N=C(N)N=C(N)N1CCCCc1ccccc1 | 3.6%
CS(=O)(=O)N1CCN(c2ccccc2NC(=O)C(c2ccccc2)c2ccccc2)CC1 | 38.4%
O=C(O)C[C@@H]1CC[C@@H](NC(=O)c2ccncc2)[C@H](CO)O1 | 28.7%
O=C(O)C[C@@H]1C=C[C@H](NC(=O)Nc2ccccc2)[C@H](CO)O1 | -16.5%
O=C(O)C[C@@H]1C=C[C@@H](NC(=O)Nc2ccccc2)[C@H](CO)O1 | 11.3%
Cc1cccc(C)c1N(CC(O)Cn1c2ccccc2c2ccccc21)S(C)(=O)=O (stereo not drawn) | 16%
COc1ccccc1C#Cc1ccc2c(c1)O[C@@H](CN(C)Cc1ccncc1)[C@H](C)CN([C@H](C)CO)S2(=O)=O | 10.1% [at 16 µM]
C[C@@H]1CN([C@H](C)CO)S(=O)(=O)c2ccc(-c3ccncc3)cc2O[C@@H]1CN(C)Cc1ccc(Oc2ccccc2)cc1 | 160%
Cc1ccc(-c2ccc3c(c2)O[C@@H](CN(C)Cc2cccnc2)[C@H](C)CN([C@H](C)CO)S3(=O)=O)cc1 | -56.7%
COc1ccccc1CN1C(=O)CN(C2CCCCCC2)C(=O)C1c1ccc(F)cc1 (stereo not drawn) | 20.3%
Cc1ccc(-n2nc3c(c2NC(=O)c2ccco2)CS(=O)C3)cc1 (stereo not drawn) | -28.9%
COc1ccccc1CN(C)C(=O)CN1CCN(C(=O)c2cccs2)CC1 | -1.14%
O=C(C[C@@H]1C[C@@H]2c3cc(NC(=O)C4CCC4)ccc3O[C@@H]2[C@@H](CO)O1)NCc1ccc2c(c1)OCO2 | 48.6%
O=C(C[C@@H]1C[C@@H]2c3cc(NC(=O)C4CCOCC4)ccc3O[C@@H]2[C@H](CO)O1)NCCc1ccccc1 | -21%
O=C(C[C@@H]1C[C@H]2c3cc(NC(=O)C4CCOCC4)ccc3O[C@H]2[C@@H](CO)O1)NCc1ccccc1 | 37.3%
O=C(C[C@H]1C[C@@H]2c3cc(NC(=O)C4CCC4)ccc3O[C@@H]2[C@@H](CO)O1)NCC(F)(F)F | 7.19%
CN(C)C(=O)C[C@H]1C[C@@H]2c3cc(NC(=O)NC4CCCCC4)ccc3O[C@@H]2[C@H](CO)O1 | -20.7%
O=C(C[C@H]1C[C@@H]2c3cc(NC(=O)C4CCC4)ccc3O[C@@H]2[C@@H](CO)O1)NCc1ccc2c(c1)OCO2 | 25.6%
O=C(C[C@@H]1C[C@@H]2c3cc(NC(=O)C4CCC4)ccc3O[C@@H]2[C@@H](CO)O1)NCC(F)(F)F | 37%
O=C(C[C@@H]1C[C@H]2c3cc(NC(=O)NC4CCCCC4)ccc3O[C@H]2[C@@H](CO)O1)NCc1ccncc1 | 17.5%
O=C(C[C@H]1C[C@H]2c3cc(NC(=O)C4CCC4)ccc3O[C@H]2[C@@H](CO)O1)NCc1ccc2c(c1)OCO2 | 38.8% [at 30 µM]
O=C(C[C@@H]1C[C@@H]2c3cc(NC(=O)Nc4ccccc4)ccc3O[C@@H]2[C@@H](CO)O1)NCc1ccccc1 | 42.6% [at 30 µM]
O=C(C[C@@H]1C[C@@H]2c3cc(NC(=O)c4ccc5c(c4)OCO5)ccc3O[C@@H]2[C@@H](CO)O1)NCc1ccc(Oc2ccccc2)cc1 | 0.613% [at 16 µM]

SMILES | activity change, negative = inhibition
O=C(C[C@H]1C[C@H]2c3cc(NC(=O)Cc4ccncc4)ccc3O[C@H]2[C@@H](CO)O1)NCc1ccncc1 | 20.8%
COc1ccc(S(=O)(=O)N(C)C[C@@H]2Oc3ccc(NC(=O)C4CCCCC4)cc3CC(=O)N([C@@H](C)CO)C[C@@H]2C)cc1 | 5.28% [at 16 µM]
O=C(N[C@@H]1CC[C@H](CCNS(=O)(=O)c2ccc(F)cc2)O[C@@H]1CO)C1CC1 | 21.6%
C[C@@]12C(=O)N(Cc3ccco3)CC(=O)N1[C@H]1c3ccccc3OC[C@@H]1[C@@H]2c1ccccc1 | 2.22%
C[C@H]1NC(=O)[C@@]2(C)[C@H](c3ccccc3)[C@H]3COc4ccccc4[C@@H]3N2C1=O | 80.3%
COc1cc2c(cc1OC)C(=O)N1[C@H]3c4cc(Cl)ccc4OC[C@@H]3[C@H](c3ccccc3)[C@]1(C)C(=O)N2 | -26.3%
Cc1cc(Cl)ccc1OCC(=O)NNC(=O)C1CSC2(C)CCC(=O)N12 (stereo not drawn) | 1.11%
COc1ccc([Si](C)(C)[C@H]2[C@H](CCO)O[C@@]3(C(=O)N(Cc4cccc(N5CCOC5=O)c4)c4ccccc43)[C@@H]2C)cc1 | 108%
COc1ccc(S(=O)(=O)N2CCCCC2)cc1NC(=O)CN(Cc1ccco1)Cc1ccco1 | -14.6%
COc1ccc(S(=O)(=O)N2CCCCC2)cc1NC(=O)CCCOc1ccc(C)cc1 | 3.18%
CCCCCCOc1ccc(OC(=O)c2ccncc2)cc1 | -6.3%
COc1ccc(-c2c(C)nn3c(C(F)(F)F)cc(C)nc23)cc1 | 123%
CC(=O)Nc1ccc(C(=O)OCC(=O)NC(=O)NCc2ccccc2)cc1 | 16.9%
CSc1ncccc1C(=O)OCC(=O)Nc1ccc(C)c(S(=O)(=O)N2CCOCC2)c1 | -12.3% [at 16 µM]
O=C(COC(=O)c1cc(S(=O)(=O)N2CCOCC2)ccc1O)NCc1ccc2c(c1)OCO2 | 28.5%
CO[C@H]1CN(C)C(=O)c2cc(NC(=O)c3ccc(F)cc3)ccc2OC[C@H](C)N(C(=O)CN(C)C)C[C@@H]1C | 6.3%
COCC(=O)Nc1ccc2c(c1)C(=O)N(C)C[C@@H](OC)[C@H](C)CN(C(C)=O)[C@H](C)CO2 | 28.2%
CCCC(=O)Nc1ccc2c(c1)OC[C@H](C)N(C(=O)CN(C)C)C[C@@H](C)[C@H](OC)CN(C)C2=O | -2.16%
CO[C@H]1CN(C)C(=O)c2ccc(NC(=O)Nc3cccc(F)c3)cc2OC[C@H](C)NC[C@H]1C | 25.2%
CO[C@H]1CN(C)C(=O)c2ccc(NC(=O)Nc3cccc(F)c3)cc2OC[C@@H](C)N(C(C)=O)C[C@H]1C | 72.4%
CCc1ccc(C(=O)CN2C(=O)NC(C)(c3ccc(C)cc3)C2=O)cc1 (stereo not drawn) | -27.5%
COc1cccc(S(=O)(=O)N(C)C[C@H]2Oc3cc(C4=CCCC4)ccc3S(=O)(=O)N([C@H](C)CO)C[C@@H]2C)c1 | 27.1%
C[C@H]1CN([C@@H](C)CO)C(=O)Cc2cc(NS(=O)(=O)c3ccccc3)ccc2O[C@@H]1CN(C)Cc1ccc(Cl)c(Cl)c1 | -28.9%
C[C@@H]1CN([C@H](C)CO)C(=O)c2cc(NS(=O)(=O)c3ccc(F)cc3)ccc2O[C@H]1CN(C)Cc1ccc(C(F)(F)F)cc1 | -13.8%
